Results published in PubChem BioAssay AID651812 (National Center for Advancing Translational Sciences (NCATS), 2012).
In all, about 2,100 compounds went through this assay and about 650 (31%) were called active. Not shown: some 16% with an inconclusive outcome. The call rests on the fitted dose curve; in most records, active means well fitted inhibition curve with a large enough effect; inconclusive means small, poorly fitted or top-dose-only effect; inactive means flat fitted curve, though single readings scatter. This is one part of the list.

Test: qHTS for inhibitors of Vif-A3G interactions: Cherry picks; further: nearly all actives have a fitted effect of over 80% in size
Settings: HeLa A3G-eYFP + Vif (tagged APOBEC3G with the HIV-1 protein that degrades it), 24 h; Potency: eYFP fluorescence increase; series mostly up to 36.9 µM
Text: The recent discovery and characterization of host restriction factors, which provide a potent defense to invading retroviruses, has provided new targets for antiviral drug development. APOBEC3G (A3G) and APOBEC3F (A3F) are potent cytidine deaminases that block HIV-1 replication; HIV-1 expresses the Vif protein, which counteracts A3G and A3F by binding to them and inducing their proteasomal degradation. The Vif-A3G and Vif-A3F interactions provide two potential targets for development of small molecules which can interfere with the ability of Vif to degrade A3G or A3F. […] To identify inhibitors that can interfere with Vif mediated degradation of A3G and A3F, we have developed Hela cell lines that stably express A3G or A3F tagged with eYFP at the C-terminal end (A3G-eYFP or A3F-eYFP, respectively) and Vif. In the absence of an inhibitor, Vif induces degradation of A3G-eYFP and A3F-eYFP, and the cells are not fluorescent. In the presence of an inhibitor, it is expected that Vif will be unable to degrade A3G-eYFP and/or A3F-eYFP, resulting in an increase in yellow fluorescence. In this assay, Vif A3G was screened against the cherry picks ordered from the MLSMR. NIH Chemical Genomics Center [NCGC] NIH Molecular Libraries Probe Centers Network [MLPCN] MLPCN Grant: MH093245 Assay Submitter (PI): Vinay Pathak, National Cancer Institute
A3G-Vif cells were harvested from T225 flask and resuspended in phenol free OPTI-MEM medium with 5% FBS. Then 5 uL of 140,000 cells/mL resuspended cells was dispensed into each well of low base Aurora COC 1,536-well plates (black walled, clear bottom) using a Multidrop Combi dispenser. After overnight culture at 37 deg C with 5% CO2, a total of 23 nL of compounds at 5 selected concentrations from the NPC or positive control (2 mM stock of MG132) in DMSO was transferred to each well of the assay plate using a pintool (Kalypsys, San Diego, CA), and the plates were further incubated at 37 deg C with 5% CO2 for 24 hours. After that, the plates were measured on Acumen Explorer (TTP Lab Tech). The fluorescence was detected by 488 nm/Ex and […].
Potency means the concentration at half of the fitted maximal effect.

Potency, active:
CCCCNc1c(-c2ccc(SC3CCCCC3)cc2)nc2cnccn12 2.8 µM
CC[n+]1cc(C)ccc1/C=C/c1ccc(N(C)C)cc1 14 µM
O=C(C[n+]1cccc2cc(Cl)ccc21)c1ccc2ccccc2c1 23.1 µM
Cc1ccc2[nH]c(C)c(/C=C/c3cc[n+](C)cc3)c2c1 1.77 µM
O=[N+]([O-])c1cc(-c2nc(-c3ccccc3)no2)ccc1NCc1ccco1 10.3 µM
COc1ccc(N=Cc2c(O)n(-c3cccc(C)n3)c(=O)c3ccccc23)c(OC)c1 13 µM
Cc1cccc2[nH]cc(/C=C3/C=Nc4ccccc43)c12 18.4 µM
CCN(CC)c1ccc(/C=C(/C#N)c2nc3ccccc3[nH]2)c(OC(C)C)c1 0.58 µM
COc1ccc2c(C)cc(SCC(=O)N3CCOCC3)nc2c1 18.4 µM
C=C(NC(=O)C(=C)NC(=O)c1csc(C2=NC3c4csc(n4)C4NC(=O)c5csc(n5)C(C(C)(O)C(C)O)NC(=O)C5CSC(=N5)/C(=C/C)NC(=O)C(C(C)O)NC(=O)c5csc(n5)C3(CC2)NC(=O)C(C)NC(=O)C(=C)NC(=O)C(=C)NC(=O)C(C(C)C)NC2C=Cc3c(C(C)O)cc(nc3C2O)C(=O)OC4C)n1)C(N)=O (stereo unspecified) 4.44 µM
Cc1nc2cc(NC(=O)CSc3nc4c(C)cccc4cc3C#N)ccc2s1 13 µM
NN=C1c2ccccc2C(=O)C1C(=O)C(c1ccccc1)c1ccccc1 (stereo unspecified) 12.5 µM
CCOC(=O)c1ccc(NC(=O)CSc2nc(-c3cccs3)cc(C(F)(F)F)c2C#N)cc1 20.6 µM
N#CC1=C(N)Oc2cc(N)ccc2C1c1ccc(F)cc1F (stereo unspecified) 18.4 µM
COc1cc(/C=C(\C#N)c2nc3ccccc3s2)ccc1OCC(=O)Nc1ccccc1 17.7 µM
Nc1ccc(/C=C/c2cc(Cl)nc3ccccc23)cc1 20.6 µM
COc1ccc(C(=O)c2sc3nc4c(c(C(F)(F)F)c3c2N)CN(C(C)=O)CC4)cc1OC 18.4 µM
N=C1S/C(=C\c2ccc(-c3cccc(Cl)c3)o2)C(=O)N1c1nccs1 20.6 µM
Cc1ccc2nc(/C(C#N)=C/c3ccc(-c4cccc(Cl)c4)o3)[nH]c2c1 6.51 µM

Potency, inactive:
Cc1ccccc1NC(=O)CSc1nc2cc3c(cc2cc1C)CCC3
COc1ccc(C(=S)N2CCN(c3cccc(Cl)c3)CC2)c(OC)c1
COc1cc(/C=C/C(=O)c2ccc(O)cc2)ccc1OCC#N
O=C(c1ccccn1)C1CCCN(Cc2cn[nH]c2-c2cc3ccccc3o2)C1 (stereo unspecified)
COc1ccc(-c2[nH]ncc2N=Nc2ccccc2)cc1
COCCNC(=S)NN=C1CCCCCC1
CCCC1=Nc2cc(C(=O)NCc3ccco3)ccc2Sc2ccccc21
S=c1[nH]nc(-c2cccnc2)n1/N=C/C(Cl)=C\c1ccccc1
COc1ccc(OC)c(C2C=C(c3ccc(C)c(C)c3)Nc3nnnn32)c1 (stereo unspecified)
Cc1ccc2ccc3c(c2n1)NS(=O)(=O)c1ccc(C(F)(F)F)cc1-3
O=C1CC(c2ccccc2F)c2cc3c(cc2N1)CCC3 (stereo unspecified)
CCOc1c(Cl)cc(/C=N/NC(N)=S)cc1OC
Cc1ccc(-n2c(=O)c3ccc(C(=O)NCc4ccccc4Cl)cc3n(CC(=O)Nc3cccc(Cl)c3)c2=O)cc1
CC(=O)Nc1ccc(NC(=O)C/C(C)=N/NC(N)=S)cc1
COc1ccc(C(=O)Nc2ccc3c(c2)N(C)C(=O)c2ccccc2S3)cc1OC
Clc1ccccc1C1CC(c2ccccc2)=Nc2ccccc2N1 (stereo unspecified)
CN1CCC(OC(=O)c2cc3cc(Cl)cc(Cl)c3oc2=O)CC1
CCC(=Nc1ccccc1O)C1=C(O)CC(c2ccccc2)CC1=O (stereo unspecified)
CCCn1c(C2CCCN2c2nc(-c3cccc(Br)c3)cs2)nc2ccccc21 (stereo unspecified)
Cc1ccc(/C=N/NC(=O)c2cc(-c3ccccc3)nc3ccccc23)o1
CC1=C(C(=O)Nc2cccc(F)c2)C(c2ccsc2)C2=C(CC(C)(C)CC2=O)N1 (stereo unspecified)
Cc1noc(C)c1COc1cccc(C(=O)OC(C)C(=O)Nc2ccc3c(c2)OCO3)c1 (stereo unspecified)
COc1cc(-c2noc(C)c2/C=C/c2cccc([N+](=O)[O-])c2)cc(OC)c1OC
Cc1ccc(-c2ccc(/C=N/NC(N)=S)o2)cc1
COCc1ccc(O)c2ncccc12
COc1ccc(/C=N/NC(=O)c2cc3c(OC)ccc(OC)c3[nH]2)cc1O
Cc1cccc(C)c1OCC(=O)N/N=C/c1ccc2c(c1)OCO2
CCOC(=O)N1C/C(=C\c2ccccc2)C(=O)/C(=C/c2ccccc2)C1
COc1ccccc1N1CCN(C(=O)c2cc(=O)c3cc(C)cc(C)c3o2)CC1
CCOC(=O)Cc1ccc(Nc2nc3cc(-c4sccc4C)sc3c(=O)n2C)cc1
Cc1ccc(S(=O)(=O)N2CCCCC2)cc1NC(=O)Cn1ncc(Cl)c(Cl)c1=O
Cc1ccc(-n2c(O)c(/C=C3/C(c4ccccc4)=Nc4ccccc43)c(=O)[nH]c2=O)cc1
